Assay outcomes deposited in PubChem by National Center for Advancing Translational Sciences (NCATS).
TDP1 block: TDP1 (human) enzyme inhibition; Q9NUW8; recombinant TDP1, AlphaScreen DNA substrate cleavage; Potency, µM (highest dose often 130 µM), without a hit: at the top dose activity change, negative = inhibition, hits mostly inhibitors; hit rate 0.28% among 350,000; AID 485290; also: potency is read from the fitted curve at half-maximal effect; nearly all actives have a fitted effect of over 40% in size
Target sequence (Q9NUW8 whole entry, looked up): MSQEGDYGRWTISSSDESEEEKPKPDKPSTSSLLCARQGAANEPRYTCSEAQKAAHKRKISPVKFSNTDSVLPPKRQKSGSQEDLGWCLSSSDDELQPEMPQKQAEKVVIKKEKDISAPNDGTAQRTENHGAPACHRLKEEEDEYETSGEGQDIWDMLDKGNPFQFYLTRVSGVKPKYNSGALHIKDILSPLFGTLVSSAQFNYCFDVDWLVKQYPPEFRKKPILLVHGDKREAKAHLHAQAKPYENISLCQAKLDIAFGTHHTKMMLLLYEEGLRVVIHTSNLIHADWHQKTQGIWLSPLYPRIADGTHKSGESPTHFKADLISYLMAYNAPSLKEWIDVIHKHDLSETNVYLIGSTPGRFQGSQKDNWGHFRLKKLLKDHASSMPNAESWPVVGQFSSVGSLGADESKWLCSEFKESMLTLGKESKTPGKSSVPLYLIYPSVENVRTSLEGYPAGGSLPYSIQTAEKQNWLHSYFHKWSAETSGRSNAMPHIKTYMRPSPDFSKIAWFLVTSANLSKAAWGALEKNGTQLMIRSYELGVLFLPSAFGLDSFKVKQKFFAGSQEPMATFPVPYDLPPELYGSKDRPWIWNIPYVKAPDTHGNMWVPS
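Recombinant human Tdp1 (E. coli-expressed, 1 nM final) preincubated with compounds 15 min at room temperature, then 5'-biotin/3'-phosphotyrosine-FITC DNA substrate (15 nM final) added for 5 min. AlphaScreen beads (10 ug/ml final) added 10 min; cleavage lowers signal.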
DT40 TDP1 CPT: DT40-hTDP1 cell growth loss with CPT; AID 686979; Potency, µM (top dose mostly 46.2 µM), inactives show at the highest dose activity change, negative = growth inhibition, hits mostly inhibitors; hit rate 12% among 420,000; chicken DT40 Tdp1-/-;hTDP1 cells + 20 nM CPT, ATP luminescence, 48 h; also: potency is read from the fitted curve at half-maximal effect; nearly all actives have a fitted effect of over 55% in size
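Chicken DT40 Tdp1-/- cells complemented with human TDP1, 400 cells/well, exposed to compounds plus 20 nM camptothecin for at least 48 h at 37 C; viability read as ATP content by CellTiter-Glo luminescence.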
Giardia killer: kills Giardia lamblia; Giardia lamblia trophozoite viability; activity change, % at 7.66 µM, hits read low; hit rate 0.15% among 340,000; in the data active = activity change below about -80%; inconclusive = between about -30% and that limit;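 also: parasites exposed to compound for two days anaerobically before the ATP read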
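ATP-content bioluminescence gauges trophozoite survival. Cells (100/well) receive compound and incubate anaerobically for 48 hrs at 37 deg C; detection reagent follows for 15-30 min at room temperature.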
TDP1 cell noCPT: qHTS for Inhibitors of human tyrosyl-DNA phosphodiesterase 1 (TDP1): qHTS in cells in absence of CPT; hit rate 15% among 420,000; DT40 Tdp1-/- hTDP1 cells, no CPT, ATP luminescence, 48 h; Potency, µM (highest dose often 46.2 µM), for the others: top-dose activity change, negative = growth inhibition, usual class: inhibitors; also: potency is read from the fitted curve at half-maximal effect; nearly all actives have a fitted effect of over 55% in size
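Luminescent ATP content (CellTiter-Glo) served as the growth readout. Knockout chicken DT40 cells expressing human TDP1 were exposed to compounds without camptothecin for a minimum 48 hr at 37 °C.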
IL-1B inflam inh: inhibitors of inflammasome signaling (IL-1 beta secretion) | activity change, % at 57.5 µM | hit rate 4.7% among 360,000 | THP-1 LPS/ATP IL-1B secretion, AlphaLISA, 16 h; hits give low values; in the data active = activity change below about -50%; inconclusive = mostly about -30% to -49%
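THP-1 cells pretreated 1 hr with compounds (up to 57.5 uM final), then stimulated with LPS (250 ng/mL final) plus ATP (1.25 mM final); secreted IL-1B measured by AlphaLISA after 16 hr, decreased signal indicating inhibition.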
ELG1 DNA repair: blocks ELG1-dependent DNA repair in HEK293T cells; Potency, µM (doses to about 46.1 µM), for the others: at the top dose activity change, negative = inhibition, actives largely listed as inhibitors; AID 504467; hit rate 2.3% among 330,000; HEK293T ELG1-luciferase reporter, luminescence, 16 h; DNA damage induced by 5-fluorouridine; also: potency is read from the fitted curve at half-maximal effect; nearly all actives have a fitted effect of over 55% in size
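HEK293T cells expressing luciferase-tagged ELG1 (2,000/well) received 5-Fluorouridine plus compound or DMSO for 16 hr at 37 °C. Luciferase was read by ONE-Glo luminescence after 30 min at room temperature.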
Numbers without * were called inactive; ? = inconclusive; nt = not tested or not shown; [ ] = dose if it differs, or a comment. Sampled rows, rich in hits. Any-hit rate of the full collection: about 19%. Unless noted, calls follow the shape of the dose curve; as a rule, active = well fitted curve in the direction sought with a large enough effect; inconclusive = small, poorly fitted or top-dose-only effect, or another doubt; inactive = no such curve, though single readings can be large; an effect the other way counts as inactive or inconclusive. % is scaled to controls: 0 for no effect and ±100 for the full control effect.

SMILES	TDP1 block	DT40 TDP1 CPT	Giardia killer	TDP1 cell noCPT	IL-1B inflam inh	ELG1 DNA repair
CCc1nc2c(cnn2-c2ccc(Cl)cc2)c(=O)n1-c1ccc(OC)c(Cl)c1	5%	?	nt	?	nt	nt
COCc1cc(/C=N\NC(=O)COc2ccccc2)ccc1OC	1%	-2%	-19	-23%	8	-3%
CCOC(=O)C(=CNc1ccc(O)c(C(=O)OC)c1)C(=O)OCC	nt	?	-23	-29%	23	nt
CCOC(=O)c1cc(C)sc1NC(=O)CN1CCN(C(=O)c2ccco2)CC1	4%	23µM*	2	?	0	3%
COc1ccc(-n2cc(C(=O)Oc3cc(C)cc(C)c3)c3ccccc3c2=O)cc1	8%	?	nt	?	nt	nt
CCOc1cc(N2CCOCC2)c(OCC)cc1NC(=O)c1ccc(S(=O)(=O)N(C)C)cc1	2%	?	1	?	-14	?
Cc1ccc(S(=O)(=O)CCC(=O)NC2CCCCC2)cc1	1%	18µM*	?	15µM*	13	15%
COc1ccccc1C(=O)Nc1nnc2n1CCS2	8%	-3%	nt	-12%	nt	nt
CN1C(=C2C(=O)OC(C)(C)OC2=O)Sc2ccccc21	4%	?	2	18µM*	-1	?
CC1COc2ccccc2N1S(=O)(=O)c1ccc(Cl)cc1 (centres undefined)	0%	-5%	-2	23µM*	21	?
CO[C@H]1COC(=O)[C@@H](C)COC(=O)[C@@H](COCc2ccccc2)NC(=O)C/C=C\[C@H]1C	6%[21 µM]	nt	nt	nt	nt	nt
COc1ccc2cc(/C=N/NC(=O)c3ccc(CN(c4cccc(Cl)c4Cl)S(C)(=O)=O)cc3)c(Cl)nc2c1	3%	18µM*	-9	15µM*	14	-16%
CC1=CC2=NC(=O)/C(=C/c3cccn3Cc3ccccc3)C(=N)N2O1	7%	19%	-5	?	26	-9%
Cc1ccc(NC(=O)/C=C/c2ccco2)cc1F	-12%	7.3µM*	nt	9.2µM*	nt	nt
O=C(CNC(=O)C12CC3CC(CC(C3)C1)C2)N/N=C\c1ccccn1	-1%	-1%	-3	-16%	14	1%
COc1ccc(C(=O)NCCN2CCC(n3c(=O)[nH]c4ccccc43)CC2)cc1F	nt	-25%	nt	-28%	nt	nt
COCCNc1nc(Oc2cccc3ccccc23)c2sccc2n1	nt	12µM*	nt	16µM*	14	nt
Cc1[nH]n(C(N)=S)c(=O)c1N=Nc1cc(-c2ccc(Br)cc2)[nH]n1	8%	3.3µM*	-4	2.9µM*	6	?
CCN(CC)c1ccc(/C=C2\C(=O)N(c3nnc(C)c(=O)[nH]3)N=C2C)cc1	4%	13µM*	-8	18µM*	-98*	?
CCOc1ccc(-n2c(SCc3nc(-c4ccc(C)cc4)no3)nnc2-c2ccncc2)cc1	8%	?	0	?	-11	?
CC(C)c1ccc(NC(=O)c2ccc(F)c(S(=O)(=O)N3CCN(c4ccccc4F)CC3)c2)cc1	8%	-11%	nt	?	nt	nt
Cc1cc(Cl)ccc1OCC(=O)Nc1ccncc1	nt	?	-6	5.8µM*	?	?
COc1ccccc1CNC(=O)CSCc1cnn(-c2ccccc2)c1-n1cccc1	5%	?	0	16µM*	-17	?
COc1ccc(NC(=S)Nc2cc(C)[nH]n2)cc1Cl	-8%	?	-10	18µM*	?	?
Cc1ccc(C)c(-n2cc(CNCCCn3cccn3)c(-c3ccccc3)n2)c1	-1%	23µM*	-4	21µM*	?	-8%
SMILES	TDP1 block	DT40 TDP1 CPT	Giardia killer	TDP1 cell noCPT	IL-1B inflam inh	ELG1 DNA repair
S=c1[nH]nc(-c2ccc(Cl)cc2)n1CCCN1CCOCC1	5%	-2%	-21	5%	-2	2%
CCC(=O)N1CCc2cc(Br)cc(S(=O)(=O)NCCc3cccc(C)c3)c21	-7%	16µM*	nt	23µM*	nt	nt
Cc1oc2ccc(O)c(CN3CCN(C)CC3)c2c1C(=O)Nc1cccc(Cl)c1C	7%	8.2µM*	nt	18µM*	nt	nt
COc1cc(S(=O)(=O)N(Cc2cccnc2)Cc2cccc(OC)c2OC)ccc1-n1cnnn1	2%	16µM*	-6	?	-12	-6%
Cn1ccc2c(-c3cccc(C=O)c3)cc3c(c21)C1CCC3C1 (centres undefined)	nt	23µM*	nt	?	-8	nt
CCC(=O)N1CCN(c2cc(N3CCN(C)CC3)c(F)cc2[N+](=O)[O-])CC1	0%	-1%	8	-20%	-3	13%
CCC(=O)N1CCc2cc(Br)cc(S(=O)(=O)N3CCCC(C(=O)Nc4cccc(F)c4)C3)c21 (centres undefined)	0%	23µM*	nt	18µM*	nt	nt
COc1cccc(Cn2c(Oc3ccccc3)nc3c2c(=O)n(C)c(=O)n3C)c1	1%	-30%	8	?	19	?
O=C(NCc1ccccc1Cl)c1ccc2c(c1)N(Cc1ccccc1)CCS2	4%	13µM*	nt	18µM*	nt	nt
CCCC[C@@H]1C[C@H]1C(NC(=O)c1ccco1)c1ccccc1 (some centres undefined)	6%	nt	nt	nt	nt	nt
COc1ccc(CNC(=O)c2cnc3ccc(C)cn3c2=O)cc1	5%	-1%	nt	-5%	nt	nt
c1ccc(Cn2nnnc2CN2CCOCC2)cc1	0%	3%	-13	1%	1	-9%
CCc1nnc(NS(=O)(=O)c2ccc(NCc3cc(Cl)ccc3O)cc2)s1	nt	?	3	-2%	17	18%
NC(=O)COC(=O)c1ccc(S(=O)(=O)NCc2ccco2)cc1	16µM*	-7%	2	-23%	-7	15%
c1ccc2[nH]c(CN3CCN(c4ncnc5c4oc4ccccc45)CC3)nc2c1	4%	23µM*	11	23µM*	?	?
CC(NC(=O)Cc1ccc(NC(=O)N2CCSc3ncccc32)cc1)c1ccccc1 (centres undefined)	6%	-30%	nt	?	nt	nt
COC(=O)[C@]12CCCCC=C1N(CCC1=CCCCC1)C(=O)[C@H](CC(=O)NCc1ccccc1)C2	nt	?	nt	?	-13	nt
